From PubChem BioAssay (Tox21)
Records with an inconclusive call do not appear. The source made the active and inactive calls. Unless noted, calls come from the whole dose curve.

How the values were obtained:
[1] = Nuclear factor erythroid 2-related factor 2/antioxidant responsive element (Nrf2/ARE) small molecule agonists: qHTS cell viability counter screen in human keratinocytes (AID 1919968; active = well fitted curve in the direction sought with a large enough effect in the repeat runs; an effect the other way counts as inactive or inconclusive; note: nearly all actives have a fitted effect of over 55% in size); settings: KeratinoSens HaCaT ARE cells viability, CellTiter-Fluor, 24 h; series mostly up to 92.4 µM
Summary of the method: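 KeratinoSens HaCaT cells, 1,500/well, preincubated 5 h, then exposed to compounds in DMSO for 23 h at 37 C/5% CO2. Viability read as CellTiter-Fluor fluorescence after 1 h, in the same wells as the ARE-luciferase read.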

[2] = Nuclear factor erythroid 2-related factor 2/antioxidant responsive element (Nrf2/ARE) small molecule agonists: luciferase reporter gene qHTS assay in human keratinocytes (AID 1919969); settings: KeratinoSens HaCaT ARE-luciferase, luminescence, 24 h; series mostly up to 92.4 µM; note: nearly all actives have a fitted effect of over 35% in size
[3] = molecular target: Gonadotropin-releasing hormone receptor (Homo sapiens) (UniProt P30968); test: Human gonadotropin-releasing hormone receptor (GnRHR) small molecule agonists, calcium flux assay in GnRHR-HEK293 cells (AID 1920063); settings: calcium flux fluorescence, agonist mode; series mostly up to 57.6 µM; note: nearly all actives have a fitted effect of over 35% in size
Gonadotropin-releasing hormone receptor (Homo sapiens), sequence (P30968 whole entry, looked up): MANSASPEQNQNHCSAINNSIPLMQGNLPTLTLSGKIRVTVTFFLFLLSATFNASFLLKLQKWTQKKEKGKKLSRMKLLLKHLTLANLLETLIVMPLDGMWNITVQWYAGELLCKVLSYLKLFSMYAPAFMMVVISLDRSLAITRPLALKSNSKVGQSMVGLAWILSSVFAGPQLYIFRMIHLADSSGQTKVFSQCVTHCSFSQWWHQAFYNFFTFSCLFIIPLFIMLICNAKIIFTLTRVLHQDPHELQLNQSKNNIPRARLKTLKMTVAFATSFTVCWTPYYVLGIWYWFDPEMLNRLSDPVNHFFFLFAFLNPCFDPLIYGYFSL
Summary of the method: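 HEK293 cells stably expressing human GnRHR were dye-loaded for 1 h at 37 C. Compound was added in agonist mode and fluorescence (Ex/Em 480/540) recorded kinetically for 3 min. Fifteen concentrations, triplicates.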

[4] = molecular target: KiSS-1 receptor (Homo sapiens) (UniProt Q969F8); test: Human kisspeptin (KISS1R) small molecule agonists, calcium flux assay in KISS1R-HEK293 cells (AID 1920064; active = well fitted curve in the direction sought with a large enough effect in the repeat runs; an effect the other way counts as inactive or inconclusive); settings: KISS1R-HEK293, calcium flux fluorescence, agonist; series mostly up to 76.8 µM
KiSS-1 receptor (Homo sapiens), sequence (Q969F8 whole entry, looked up): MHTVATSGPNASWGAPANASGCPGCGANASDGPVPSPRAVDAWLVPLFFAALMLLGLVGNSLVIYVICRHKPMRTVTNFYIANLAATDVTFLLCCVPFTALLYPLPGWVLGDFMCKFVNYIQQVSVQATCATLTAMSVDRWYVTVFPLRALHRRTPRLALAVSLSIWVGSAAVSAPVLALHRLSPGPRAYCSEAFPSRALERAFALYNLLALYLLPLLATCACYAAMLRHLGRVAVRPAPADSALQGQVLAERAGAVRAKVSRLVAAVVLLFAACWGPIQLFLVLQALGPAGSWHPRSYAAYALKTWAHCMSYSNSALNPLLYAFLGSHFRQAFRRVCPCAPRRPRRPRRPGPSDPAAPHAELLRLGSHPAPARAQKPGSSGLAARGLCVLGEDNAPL
Summary of the method: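 HEK293 cells stably expressing human KISS1R were loaded with calcium dye for 1 h at 37 C, then given compound; fluorescence (Ex/Em 480/540) was read kinetically for 3 min. Fifteen concentrations, triplicate.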

[5] = G protein-coupled receptor (GPCR) small molecule agonists, calcium flux assay: HEK293 wild type cell line counter screen (AID 1920065); settings: HEK293 WT calcium flux, fluorescence, agonist mode; series mostly up to 57.6 µM
Summary of the method: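 Wild-type HEK293 cells plated 18 h, loaded with calcium dye 1 h at 37 C, then compounds added in agonist mode (ATP as positive control). Kinetic fluorescence Ex/Em 480/540 recorded 3 min at 1 sec intervals; 15 concentrations, triplicate.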

[6] = p53 small molecule agonists, cell-based qHTS assay with human liver microsomes (AID 1963577); settings: HCT-116 p53RE-bla with human liver microsomes, ratio, 16 h; series mostly up to 66 µM;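 note: p53 response element beta-lactamase reporter cells with liver microsomes plus NADPH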
Summary of the method: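 HLM-supplemented p53RE-bla reporter assay: 16 h compound exposure at 37 C, microsomes and NADPH each 0.5 mg/mL final, read by fluorescence intensity.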

[7] = p53 small molecule agonists, cell-based qHTS assay with rat liver microsomes (AID 1963578); settings: HCT-116 p53RE-bla, beta-lactamase ratio, 16 h; series mostly up to 66 µM
Summary of the method: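 Quantitative HTS of the Tox21 10K library: p53RE-bla cells, rat liver microsomes plus NADPH at 0.5 mg/mL final each, 16 h at 37 C, beta-lactamase fluorescence detection.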

[8] = p53 small molecule agonists, cell-based qHTS assay with human liver microsomes: qHTS cell viability counter screen (AID 1963579); settings: p53RE-bla HCT-116 viability, ATP luminescence, 16 h, HLM; series mostly up to 66 µM; note: nearly all actives have a fitted effect of over 45% in size
Summary of the method: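 Viability of p53RE-bla cells is measured as CellTiter-Glo luminescence following a 16 h, 37 C incubation with compound, liver microsomes from human donors and NADPH.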

[9] = p53 small molecule agonists, cell-based qHTS assay with rat liver microsomes: qHTS cell viability counter screen (AID 1963580); settings: p53RE-bla HCT-116 + rat microsomes, ATP viability, 16 h; series mostly up to 66 µM; note: nearly all actives have a fitted effect of over 45% in size
Summary of the method: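 Viability is assessed in parallel with the p53 reporter read: HCT-116 p53RE-bla cells receive compounds plus rat microsomes and NADPH (0.5 mg/mL final apiece), incubate 16 h at 37 C, and then CellTiter-Glo luminescence is recorded.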

[10] = p53 small molecule agonists, cell-based qHTS assay: qHTS cell viability counter screen (AID 1963581); settings: p53RE-bla HCT-116 viability, ATP luminescence, 16 h; series mostly up to 66 µM; note: nearly all actives have a fitted effect of over 45% in size
Summary of the method: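 p53RE-bla HCT-116 cells, compounds added 5 h after plating and incubated 16 h at 37 C. Cytotoxicity measured in the same wells as intracellular ATP by CellTiter-Glo luminescence after 30 min at room temperature.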

[11] = p53 small molecule agonists, cell-based qHTS assay (AID 1963582; active = well fitted activation curve with a large enough effect in the signal ratio in the repeat runs, not every such curve was filed as active; the % refers to the signal ratio); settings: HCT-116 p53RE-bla reporter, beta-lactamase FRET ratio, 16 h; series mostly up to 66 µM
Summary of the method: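 p53RE-bla reporter cells, compounds added in DMSO after 5 h plating, incubated 16 h at 37 C. Beta-lactamase read via 2 h room-temperature LiveBLAzer B/G FRET substrate, fluorescence intensity.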

[12] = molecular target: 5-hydroxytryptamine receptor 2A (Homo sapiens) (UniProt P28223); test: 5-hydroxytryptamine receptor 2A (HTR2A) small molecule antagonists, cell-based qHTS assay (AID 1963586); settings: HTR2A-CHO cells, DOI-induced calcium flux, fluorescence; series mostly up to 61.5 µM; note: nearly all actives have a fitted effect of over 45% in size
5-hydroxytryptamine receptor 2A (Homo sapiens), sequence (P28223 whole entry, looked up): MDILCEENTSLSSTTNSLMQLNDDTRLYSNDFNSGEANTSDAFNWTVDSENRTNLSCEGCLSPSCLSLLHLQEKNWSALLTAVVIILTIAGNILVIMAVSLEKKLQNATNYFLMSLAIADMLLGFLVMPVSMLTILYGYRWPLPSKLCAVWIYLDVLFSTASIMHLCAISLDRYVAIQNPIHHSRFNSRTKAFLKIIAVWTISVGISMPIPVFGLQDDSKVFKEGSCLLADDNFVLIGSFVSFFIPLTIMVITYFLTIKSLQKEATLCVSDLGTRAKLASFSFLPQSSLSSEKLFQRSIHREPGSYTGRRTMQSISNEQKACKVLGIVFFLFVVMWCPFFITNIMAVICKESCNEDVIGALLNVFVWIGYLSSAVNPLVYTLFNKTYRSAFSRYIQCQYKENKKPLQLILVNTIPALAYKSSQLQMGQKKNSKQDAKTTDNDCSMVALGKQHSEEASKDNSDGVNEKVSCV
Summary of the method: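 Antagonist-mode intracellular calcium assay: DOI (4 nM) added after 5 min compound pre-incubation at room temperature to dye-loaded HTR2A-CHO cells. Fluorescence followed for 3 min, sampled every second.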

[13] = molecular target: 5-hydroxytryptamine receptor 2A (Homo sapiens) (UniProt P28223); test: 5-hydroxytryptamine receptor 2A (HTR2A) small molecule agonists, cell-based qHTS assay (AID 1963587); settings: HTR2A-CHO cells, calcium flux fluorescence, agonist mode; series mostly up to 76.8 µM; note: nearly all actives have a fitted effect of over 30% in size
Summary of the method: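 CHO cells stably expressing human HTR2A, plated 18 h, loaded with calcium dye 1 h at 37 C. Agonist mode: compounds added and intracellular calcium fluorescence recorded kinetically for 2 min at 1 sec intervals.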

[14] = molecular target: Muscarinic acetylcholine receptor M1 (Homo sapiens) (UniProt P11229); test: Cholinergic receptor muscarinic 1 (CHRM1) small molecule antagonists, cell-based qHTS assay (AID 1963588); settings: CHRM1-CHO antagonist mode, calcium flux fluorescence; series mostly up to 61.5 µM; note: nearly all actives have a fitted effect of over 40% in size
Muscarinic acetylcholine receptor M1 (Homo sapiens), sequence (P11229 whole entry, looked up): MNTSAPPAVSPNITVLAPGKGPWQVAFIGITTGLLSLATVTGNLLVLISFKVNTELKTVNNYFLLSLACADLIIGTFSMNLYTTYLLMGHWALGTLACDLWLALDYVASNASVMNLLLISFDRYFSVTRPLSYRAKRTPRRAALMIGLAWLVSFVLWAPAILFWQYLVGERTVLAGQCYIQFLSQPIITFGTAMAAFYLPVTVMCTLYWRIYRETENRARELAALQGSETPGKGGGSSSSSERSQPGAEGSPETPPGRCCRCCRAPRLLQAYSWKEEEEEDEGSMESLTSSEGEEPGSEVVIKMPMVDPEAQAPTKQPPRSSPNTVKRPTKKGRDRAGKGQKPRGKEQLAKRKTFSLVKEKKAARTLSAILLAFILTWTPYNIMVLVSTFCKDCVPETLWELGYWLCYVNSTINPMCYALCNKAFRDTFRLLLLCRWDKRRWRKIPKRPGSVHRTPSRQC
Summary of the method: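 CHRM1-CHO calcium-flux assay, antagonist mode. Cells were seeded 18 h, dye-loaded 1 h at 37 C and given compound for 5 min at RT, then acetylcholine was added at 50nM. FDSS fluorescence was read 3 min; 15 concentrations, three runs.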

[15] = molecular target: Muscarinic acetylcholine receptor M1 (Homo sapiens) (UniProt P11229); test: Cholinergic receptor muscarinic 1 (CHRM1) small molecule agonists, cell-based qHTS assay (AID 1963589); settings: CHRM1-CHO cells, agonist mode, calcium flux fluorescence; series mostly up to 76.8 µM; note: nearly all actives have a fitted effect of over 35% in size
Summary of the method: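 CHO cells stably expressing human CHRM1 were loaded with calcium dye for 1 h at 37 C, then compound was added in agonist mode. Intracellular calcium fluorescence was followed kinetically at 1 s intervals. Fifteen concentrations were tested in three independent runs.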

[16] = cAMP Responsive Elements (CRE) small molecule agonists, cell-based qHTS assay (AID 1963590); settings: CRE-bla HEK293T, beta-lactamase FRET ratio, 3 h; series mostly up to 92.4 µM
Summary of the method: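 CRE-bla HEK 293T cells, 2,000/well in DMEM with 10% dialyzed FBS and 25 mM HEPES, pre-incubated 18 h at 37 C, then exposed to compound 3 h at 37 C. Beta-lactamase reporter read with LiveBLAzer B/G FRET substrate after 2 h at room temperature.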

[17] = cAMP Responsive Elements (CRE) small molecule antagonists, cell-based qHTS assay (AID 1963591; active = well fitted inhibition curve with a large enough effect in the signal ratio in the repeat runs, not every such curve was filed as active; the % refers to the signal ratio); settings: CRE-bla HEK293T, beta-lactamase FRET ratio; series mostly up to 92.4 µM
Summary of the method: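 CRE-bla HEK293T cells plated 18 h, then given compound plus NKH477 at 0.25 uM final for 3 h at 37C. Beta-lactamase reporter read with LiveBLAzer B/G FRET substrate after 2 h at room temperature.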

[18] = molecular target: D(2) dopamine receptor (Homo sapiens) (UniProt P14416); test: Dopamine D2 receptor (DRD2) small molecule agonists, cell-based qHTS assay (AID 1963594); settings: HEK293-DRD2 cAMP HTRF, agonist mode, 30 min; series mostly up to 92.4 µM; note: nearly all actives have a fitted effect of over 35% in size
D(2) dopamine receptor (Homo sapiens), sequence (P14416 whole entry, looked up): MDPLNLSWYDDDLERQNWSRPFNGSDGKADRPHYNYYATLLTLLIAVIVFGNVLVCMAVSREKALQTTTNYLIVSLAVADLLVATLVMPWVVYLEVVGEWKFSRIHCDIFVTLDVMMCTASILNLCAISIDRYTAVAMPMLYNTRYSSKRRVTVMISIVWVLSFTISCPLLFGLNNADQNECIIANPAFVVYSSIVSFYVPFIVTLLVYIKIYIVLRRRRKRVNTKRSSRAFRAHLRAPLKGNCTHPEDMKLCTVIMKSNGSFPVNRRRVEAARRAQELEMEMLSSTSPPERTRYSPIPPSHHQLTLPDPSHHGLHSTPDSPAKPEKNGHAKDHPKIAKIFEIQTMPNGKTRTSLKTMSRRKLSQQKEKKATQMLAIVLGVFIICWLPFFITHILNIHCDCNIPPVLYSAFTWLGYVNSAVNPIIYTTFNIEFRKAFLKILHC
Summary of the method: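 HEK293 cells stably expressing human DRD2, pre-treated with PDE inhibitor Ro20-1724 (0.1 mM final) and compound 10 min at room temperature, then stimulated with NKH477 (200nM […]) for 30 min. cAMP read by HTRF (665/620 nm).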

[19] = molecular target: D(2) dopamine receptor (Homo sapiens) (UniProt P14416); test: Dopamine D2 receptor (DRD2) small molecule antagonists, cell-based qHTS assay (AID 1963595; active = well fitted inhibition curve with a large enough effect in the signal ratio in the repeat runs, with a control signal flat; the % refers to the signal ratio); settings: HEK293-DRD2 cAMP HTRF antagonist mode; series mostly up to 92.4 µM
Summary of the method: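 DRD2-HEK293; 0.1 mM Ro20-1724; cpd 10 min RT; NKH477 200 nM + quinpirole 12 nM, 30 min RT; HTRF cAMP (cAMP-d2/anti-cAMP cryptate), 665/620 nm ratio after 1 h.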

[20] = molecular target: Beta-2 adrenergic receptor (Homo sapiens) (UniProt P07550); test: Adrenergic beta2 receptor (ADRB2) small molecule antagonists, cell-based qHTS assay (AID 1963592); settings: CHO-ADRB2 cells, isoproterenol-stimulated cAMP HTRF ratio, 0.5 h; series mostly up to 92.4 µM; note: nearly all actives have a fitted effect of over 50% in size
Beta-2 adrenergic receptor (Homo sapiens), sequence (P07550 whole entry, looked up): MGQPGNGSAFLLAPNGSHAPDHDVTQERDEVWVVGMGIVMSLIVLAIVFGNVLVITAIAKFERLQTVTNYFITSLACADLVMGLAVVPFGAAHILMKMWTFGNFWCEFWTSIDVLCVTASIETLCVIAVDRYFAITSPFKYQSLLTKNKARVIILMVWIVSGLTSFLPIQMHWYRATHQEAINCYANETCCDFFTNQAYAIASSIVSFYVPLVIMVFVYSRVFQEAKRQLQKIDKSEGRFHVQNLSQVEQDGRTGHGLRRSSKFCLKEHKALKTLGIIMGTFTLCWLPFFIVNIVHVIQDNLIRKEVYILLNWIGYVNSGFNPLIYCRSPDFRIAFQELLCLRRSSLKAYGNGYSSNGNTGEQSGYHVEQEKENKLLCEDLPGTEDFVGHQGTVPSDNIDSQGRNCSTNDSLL
Summary of the method: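 Cells (CHO, stable ADRB2 overexpression) incubated 18-20hr at 37C; compounds added from DMSO; agonist mix (1nM isoproterenol, 100uM IBMX, 25uM Ro-20-1724) added; 0.5hr RT; d2-cAMP and anti-cAMP-cryptate added; 1hr RT; 665/615 nm read.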

Measured: Potency

CCC(=O)c1cccc(Cl)c1
not listed: [20]
inactive: all other assays above

CC(C)COC(=O)c1ccccc1
not listed: [20]
inactive: all other assays above

CC1CCCO1 (stereo not given)
inactive: all assays above

COc1ccccc1N1CCN(CC(O)COc2cc(OC)c(OC)c(OC)c2)CC1 (stereo not given)
not listed: [18]
inactive: all other assays above

CCOC(=O)[C@H](CCc1ccccc1)N[C@H]1CS[C@H](c2cccs2)CN(CC(=O)O)C1=O
not listed: [18]
inactive: all other assays above

CCCCC1CCCCC(=O)O1 (stereo not given)
not listed: [16]
inactive: all other assays above
